According to PubChem BioAssay:
The source made the active and inactive calls.

Experiments:
[1] = test system: Human papillomavirus type 1a protein E7 (residues 44-93); assay: HPV1a E7 fragment binders on microarrays, primary screen, biochemical, small-molecule microarray, residues 44-93, 635 nm fluorescence (AID 1108); settings: small-molecule microarray binding, fluorescence 635 nm; higher = more signal;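 also: E7 fragment applied at 1 µg/mL in TBST for 1 h at 4 C; score combines spot fluorescence with its signal to noise ratio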
[2] = modulators of HCV replicon luciferase signal, primary screen, HCV replication inhibitor project, Huh7 cells, luciferase reporter (AID 1109); settings: 48 h, higher = more signal;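 also: huh7 hepatoma cells harbouring a luciferase neomycin HCV replicon reporter; luciferase luminescence as measure of HCV replicon replication; test concentration not given here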
[3] = biological target: Left-right determination factor 2 (Homo sapiens) (UniProt O00292); assay: LEFTY2 binders on small-molecule microarrays, primary screen, biochemical, small-molecule microarray, 635 nm fluorescence scan (AID 1110); settings: LEFTY2 binding, higher = more signal
[4] = biological target: Calmodulin-1 (Homo sapiens) (UniProt P0DP23); assay: CALM1 binders on microarrays, EGTA buffer, profiling panel, biochemical, small-molecule microarray, Cy5-labelled CALM1 (AID 1111); settings: Cy5-CALM1 binding fluorescence, higher = more signal;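 also: labelled calmodulin applied in Tris saline Tween buffer holding calcium plus EGTA and DTT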
[5] = biological target: Calmodulin-1 (Homo sapiens) (UniProt P0DP23); assay: calcium-bound CALM1 binders on microarrays, profiling panel, artefact control for SMM control-protein annotation, biochemical, small-molecule microarray, Cy5-labelled CALM1, plus calcium (AID 1112); settings: Cy5-CALM1 binding fluorescence, higher = more signal;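 also: score merges spot fluorescence with signal to noise from triplicate slides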
[6] = small-molecule microarray binders of probe aWnt5a, primary screen, biochemical, biotinylated probe, 635/667 nm fluorescence (AID 1113); settings: higher = more signal;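 also: score merges 667 nm fluorescence intensity with signal-to-noise per printed feature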
[7] = small-molecule microarray binders of probe aShh, primary screen, biochemical, biotinylated probe, 635/667 nm fluorescence (AID 1114); settings: higher = more signal;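 also: probe is biotin-labelled aShh protein from a stem cell growth factor screen; measures binding of labelled protein to compounds printed on the slide; score merges feature fluorescence at 667 nm with signal-to-noise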
[8] = small-molecule microarray binders of probe aNog, primary screen, biochemical, biotinylated probe, 635/667 nm fluorescence (AID 1115); settings: higher = more signal;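 also: probe is biotinylated aNog protein used at 0.15 µg/mL for 1 h at 4 C; z-score combines 667 nm fluorescence of each spot with its signal to noise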
[9] = biological target: Torsin-1A-interacting protein 1 (Homo sapiens) (UniProt Q5JTV8); assay: LAP1 binders from COS7 cell lysate, primary screen, small-molecule microarray, 635/667 nm fluorescence (AID 1116); settings: COS7-hLAP1 lysate binding, 635 nm fluorescence, higher = more signal
[10] = biological target: Alpha-bungarotoxin (Bungarus multicinctus) (UniProt P60615); assay: alpha-bungarotoxin binders on microarray, profiling panel, artefact control for SMM control protein annotation, biochemical, small-molecule microarray, Alexa647 label, 635/667 nm fluorescence (AID 1117); settings: alpha-BTX-A647 binding fluorescence, higher = more signal
Albumin (Bos taurus) = Albumin (Bos taurus) (UniProt P02769); assay: bovine serum albumin binders on microarray, profiling panel, artefact control for SMM control protein annotation, biochemical, small-molecule microarray, Alexa647 label, 635/667 nm fluorescence (AID 1118); settings: BSA-A647 binding, fluorescence 635 nm, higher = more signal;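 also: score merges 667 nm emission intensity and signal-to-noise per printed compound spot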
[11] = small-molecule microarray binders of probe aXIP, primary screen, biochemical, NeuroSMM set, 635/667 nm fluorescence (AID 1119); settings: higher = more signal, called active from +8 up or from −8 down;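 also: probe is the protein aXip251-270 applied at 1 µg/mL to compound-printed slides; binding of probe to printed compounds measured as 667 nm fluorescence plus signal to noise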
[12] = small-molecule binders of probe aNOTCH3, primary screen, biochemical, small-molecule microarray, 635/667 nm fluorescence (AID 1120); settings: higher = more signal;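 also: probe is a biotin-tagged antibody raised against NOTCH3 rather than NOTCH3 protein; score merges spot fluorescence near 667 nm with spot signal to noise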
[13] = small-molecule binders of probe aNOTCH2, primary screen, biochemical, small-molecule microarray, 635/667 nm fluorescence (AID 1121); settings: higher = more signal;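 also: score merges feature fluorescence read at 667 nm with its signal to noise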
[14] = biological target: Carbonic anhydrase 2 (Homo sapiens) (UniProt P00918); assay: CAII small-molecule binders, profiling panel, biochemical, small-molecule microarray, Alexa647-labelled CAII (AID 1122); settings: CAII-A647 binding fluorescence, higher = more signal
[15] = COS7 lysate on small-molecule microarray, probe aHis, 635 nm (AID 1123); settings: COS7 cell lysate, fluorescence, higher = more signal;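 also: z-score combines 667nm fluorescence intensity with signal-to-noise per printed compound spot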
[16] = compound binding in COS7 lysate, probe aLAP1, primary screen, cell lysate, small-molecule microarray (AID 1124); settings: probe aLAP1, fluorescence, higher = more signal;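 also: lysate comes from COS7 cells expressing LAP1 and is applied at 0.3 µg/mL; score merges spot fluorescence near 667 nm with signal-to-noise over triplicate slides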
Sam68 (KHDRBS1) = assay: Sam68 small-molecule binders, primary screen, biochemical, small-molecule microarray, 635 nm fluorescence (AID 1125); settings: small-molecule microarray binding, higher = more signal;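 also: score merges 667 nm channel intensity with signal to noise over triplicate slides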
[17] = test system: Chordin-like protein 2 (CHRDL2); assay: CHRDL2 small-molecule binders, primary screen, biochemical, small-molecule microarray, 635 nm fluorescence (AID 1126); settings: small-molecule microarray binding, fluorescence 635 nm; higher = more signal;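 also: printed compound slides probed with Chrdl2 protein at 4 µg/mL for 1 h at 4 C; score merges 667 nm emission intensity with signal to noise over three replicate slides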
[18] = biological target: Concanavalin-A (Canavalia ensiformis) (UniProt P02866); assay: ConA small-molecule binders, primary screen, artefact control for SMM control protein annotation, biochemical, small-molecule microarray, Alexa647 label, 635 nm (AID 1127); settings: ConA-A647 binding fluorescence, higher = more signal;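 also: z combines 667 nm emission intensity with signal-to-noise across three replicate slides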
Sequence of Concanavalin-A (Canavalia ensiformis) (P02866 whole entry, looked up): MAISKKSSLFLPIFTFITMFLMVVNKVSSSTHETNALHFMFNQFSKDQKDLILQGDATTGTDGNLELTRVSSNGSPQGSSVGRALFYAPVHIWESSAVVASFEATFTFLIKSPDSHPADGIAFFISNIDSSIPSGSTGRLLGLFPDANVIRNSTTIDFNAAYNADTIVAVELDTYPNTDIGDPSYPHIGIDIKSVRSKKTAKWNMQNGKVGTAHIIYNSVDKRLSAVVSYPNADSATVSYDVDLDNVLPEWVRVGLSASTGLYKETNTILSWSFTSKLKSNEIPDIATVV

Sequence of Torsin-1A-interacting protein 1 (Homo sapiens) (Q5JTV8 whole entry, looked up): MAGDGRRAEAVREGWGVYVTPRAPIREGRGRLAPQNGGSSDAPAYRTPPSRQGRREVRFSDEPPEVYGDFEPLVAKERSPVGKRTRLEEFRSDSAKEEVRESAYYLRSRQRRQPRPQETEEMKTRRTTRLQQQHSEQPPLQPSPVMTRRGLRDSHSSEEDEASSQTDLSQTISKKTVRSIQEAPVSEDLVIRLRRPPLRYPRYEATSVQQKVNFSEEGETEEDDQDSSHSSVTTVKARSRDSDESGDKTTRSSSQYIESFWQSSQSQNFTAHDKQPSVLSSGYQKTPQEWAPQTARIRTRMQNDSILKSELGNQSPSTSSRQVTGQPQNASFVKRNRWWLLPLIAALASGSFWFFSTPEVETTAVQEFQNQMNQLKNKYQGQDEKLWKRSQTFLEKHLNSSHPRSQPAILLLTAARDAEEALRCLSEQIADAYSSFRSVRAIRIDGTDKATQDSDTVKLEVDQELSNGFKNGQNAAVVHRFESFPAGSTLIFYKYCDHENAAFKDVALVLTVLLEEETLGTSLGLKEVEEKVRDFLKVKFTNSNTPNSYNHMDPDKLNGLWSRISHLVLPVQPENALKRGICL
Sequence of Albumin (Bos taurus) (P02769 whole entry, looked up): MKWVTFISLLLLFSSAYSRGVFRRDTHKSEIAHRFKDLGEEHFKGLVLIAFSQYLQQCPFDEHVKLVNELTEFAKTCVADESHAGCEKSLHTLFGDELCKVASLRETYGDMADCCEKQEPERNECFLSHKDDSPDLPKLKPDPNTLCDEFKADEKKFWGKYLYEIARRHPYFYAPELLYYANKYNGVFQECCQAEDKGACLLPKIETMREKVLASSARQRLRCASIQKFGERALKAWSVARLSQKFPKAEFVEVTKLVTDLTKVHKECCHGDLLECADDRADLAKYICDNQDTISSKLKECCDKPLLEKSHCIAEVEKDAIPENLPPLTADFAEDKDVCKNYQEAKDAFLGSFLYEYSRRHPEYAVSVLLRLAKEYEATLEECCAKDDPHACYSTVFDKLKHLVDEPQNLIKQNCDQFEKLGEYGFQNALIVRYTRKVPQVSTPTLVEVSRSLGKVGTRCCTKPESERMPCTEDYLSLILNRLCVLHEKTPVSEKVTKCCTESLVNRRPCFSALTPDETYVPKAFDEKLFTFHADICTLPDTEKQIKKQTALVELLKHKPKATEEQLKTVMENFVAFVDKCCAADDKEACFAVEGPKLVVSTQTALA
Sequence of Left-right determination factor 2 (Homo sapiens) (O00292 whole entry, looked up): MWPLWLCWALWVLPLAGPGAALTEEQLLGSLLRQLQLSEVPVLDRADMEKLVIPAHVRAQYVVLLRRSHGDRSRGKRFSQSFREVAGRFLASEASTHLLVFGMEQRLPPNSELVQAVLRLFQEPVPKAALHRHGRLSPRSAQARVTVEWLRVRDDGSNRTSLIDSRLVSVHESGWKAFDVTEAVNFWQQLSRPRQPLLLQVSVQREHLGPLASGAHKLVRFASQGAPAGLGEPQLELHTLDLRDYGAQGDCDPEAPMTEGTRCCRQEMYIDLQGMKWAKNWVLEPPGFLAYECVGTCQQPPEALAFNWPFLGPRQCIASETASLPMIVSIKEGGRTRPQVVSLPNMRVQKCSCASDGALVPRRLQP
Sequence of Alpha-bungarotoxin (Bungarus multicinctus) (P60615 whole entry, looked up): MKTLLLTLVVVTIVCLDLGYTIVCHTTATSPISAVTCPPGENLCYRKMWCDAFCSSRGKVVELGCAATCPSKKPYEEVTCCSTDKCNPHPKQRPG

| SMILES | composite z-score [1] | z-score [2] | composite z-score [3] | composite z-score [4] | composite z-score [5] | composite z-score [6] | composite z-score [7] | composite z-score [8] | composite z-score [9] | composite z-score [10] | composite z-score (Albumin (Bos taurus)) | composite Z-score [11] | composite z-score [12] | composite z-score [13] | composite z-score [14] | composite z-score [15] | composite z-score [16] | composite z-score (Sam68 (KHDRBS1)) | composite z-score [17] | composite z-score [18] |
| --- | --- | --- | --- | --- | --- | --- | --- | --- | --- | --- | --- | --- | --- | --- | --- | --- | --- | --- | --- | --- |
| Cc1ccc(S[C@]2(C(=O)NCCN3CCOCC3)CC(=O)N(Cc3ccccc3Cl)[C@@H]2c2ccc(CO)cc2I)cc1 | 0.772 | -1.25 | -1.45 | 0.0002 | 0.154 | 0.522 | 0.464 | 2.2 | 2.35 | -0.903 | 0.243 | 0.555 (inactive) | 0.0226 | 0.584 | 0.805 | 2.75 | 1.49 | 0.653 | -0.35 | -0.763 |
| Cc1ccccc1C(O)C1C=CC2C(=O)NC(=O)C2N1Nc1ccccn1 (stereo not given) | -0.439 | 0.331 | 0.263 | -0.285 | -0.206 | -0.221 | -0.349 | -0.0682 | 0.692 | 0.173 | 0.65 | 0.497 (inactive) | -0.15 | -0.14 | 0.355 | 0.78 | 0.483 | -0.805 | 0.102 | -0.227 |
| Cc1ccc(N2C(=O)c3ccccc3[C@@H](C(=O)NCCCN(C)C)[C@@H]2c2ccc(CO)cc2)nc1 | -0.48 | 0.234 | -0.14 | -0.571 | -0.382 | -0.22 | -0.452 | -0.577 | 1.29 | 0.14 | -0.0424 | 0.403 (inactive) | -0.416 | -0.244 | -0.0786 | -0.515 | -0.225 | -0.292 | -0.283 | 0.375 |
| CC(CO)N1C(=O)[C@@H]2[C@H]3C(=O)OCC=C[C@H]3OC23C=CCN(Cn2nnc4ccccc42)C(=O)[C@@H]13 (stereo not given in full) | -0.931 | 0.0368 | -1.4 | -0.196 | 0.0507 | -0.13 | -0.117 | 0.0517 | -0.607 | -0.975 | -0.779 | 0.6 (inactive) | -0.256 | -0.13 | 0.419 | 0.523 | -0.199 | -0.766 | -0.851 | -0.967 |
| COc1ccc(C#Cc2ccc3c(c2)[C@]2(C(=O)N3)[C@H](c3ccc(O)cc3)N3[C@H](c4ccccc4)[C@H](c4ccccc4)OC(=O)[C@H]3[C@@H]2C(=O)Nc2nc3ccccc3s2)cc1 | 1.26 | -1.13 | 0.739 | 1.11 | 0.495 | -0.0685 | -0.0813 | 0.352 | 1.22 | 1.25 | 0.67 | 0.276 (inactive) | -0.014 | 0.117 | 0.61 | 2.47 | 0.98 | 1.29 | 0.428 | 1.08 |
| COC(=O)[C@@]1(Cc2ccc(F)cc2)[C@H]2c3cc(C(=O)N4CCCC4)n(Cc4ccc(C)c(F)c4F)c3C[C@H]2CN1C(=O)c1ccccc1 | -0.751 | -0.914 | -0.419 | 0.344 | 0.612 | -0.119 | -0.0813 | 0.935 | 0.65 | -0.106 | 1.04 | -0.474 (inactive) | -0.0304 | 0.219 | 0.834 | 0.922 | 1.14 | -0.451 | -0.186 | -0.927 |
| COc1ccc([Si](C)(C)[C@H]2[C@H](CC(=O)N(CCO)Cc3ccccc3)O[C@@]3(C(=O)N(C)c4c(Br)cc(C)cc43)[C@@H]2C)cc1 | 0.926 | -4.28 | 1.12 | -0.763 | 0.973 | -0.176 | -0.154 | -0.291 | 0.491 | 0.572 | 0.509 | -0.324 (inactive) | -0.0072 | -0.179 | 0.731 | 1.07 | 0.0123 | 0.995 | 1.27 | 0.652 |
| COc1cccc(C)c1NC(=O)O[C@H]1[C@H](OC(=O)Nc2ccc3c(c2)OCO3)[C@@H](OC(=O)Nc2ccc3c(c2)OCO3)[C@@H](OC)O[C@@H]1CO | 1.42 | 0.658 | 0.794 | 0.108 | -1.04 | 0.0973 | 0.149 | -0.0899 | 1.5 | 0.869 | 0.48 | 0.525 (inactive) | 0.508 | -0.0714 | 0.43 | 2.53 | 1.29 | 1.29 | 0.492 | 0.66 |
| C=C(/C(=C/C[C@H](OC(C)=O)c1ccc(CO)o1)c1cnc2ccccc2c1)C(C)C | 1.43 | -2.23 | 0.552 | 1.4 | -0.24 | -0.0643 | 0.149 | 0.33 | 1.07 | 2.15 | 0.899 | 0.456 (inactive) | 0.245 | -0.148 | 0.945 | 0.948 | 0.269 | 1.29 | 1.06 | 1.14 |
| COc1cc2c(cc1O)C(c1ccc(CN3CCCC3)cc1)N(Cc1cc3c(cc1Br)OCO3)CC2 (stereo not given) | -1.28 | -2.92 | -0.248 | 1.47 | 0.91 | -0.109 | -0.2 | 0.114 | 0.16 | 0.132 | 0.905 | 0.0698 (inactive) | -0.0089 | -0.102 | 0.891 | 0.796 | 0.119 | -0.521 | -0.0867 | 0.655 |
| C=CCC(OC(C)=O)[C@@H]1[C@@H](N(Cc2cccc3ccccc23)C(=O)Cc2ccc(OC)cc2)c2cc(OCCCO)ccc2N1C(=O)c1ccc(-c2ccccc2)cc1 (stereo not given in full) | -0.446 | 0.321 | -0.279 | -0.228 | 0.726 | -0.157 | -0.156 | 0.546 | 0.435 | 0.28 | 0.249 | -0.166 (inactive) | -0.0647 | -0.0895 | -0.0283 | 0.917 | 0.181 | -0.189 | 0.0133 | -0.285 |
